Hits are enriched below; roughly 7% of the tested compounds scored in any of these assays.
S2 tox = Viability Counterscreen for Primary qHTS for Inhibitors of ATXN expression. 400,000 compounds, 0.49% hits. Potency, µM (doses to about 56.7 µM), most hits filed as cytotoxic. S2 cells (HEK-293 line with an ATXN2-luciferase reporter) viability, CellTiter-Fluor protease fluorescence, 24 h; also: nearly all actives have a fitted effect of over 40% in size
DRD3 antagonist = qHTS of D3 Dopamine Receptor Antagonist: qHTS. D(3) dopamine receptor (Homo sapiens), P35462. D3R cells, DiscoveRx beta-arrestin luminescence, antagonist mode; hits give low values. max response, negative = inhibition, %. 360,000 compounds, 2.5% hits. AID 652054, 2013; in the data active = max response below about -50%; inconclusive = no clear call, values can overlap the other calls
Target sequence (P35462 whole entry, looked up): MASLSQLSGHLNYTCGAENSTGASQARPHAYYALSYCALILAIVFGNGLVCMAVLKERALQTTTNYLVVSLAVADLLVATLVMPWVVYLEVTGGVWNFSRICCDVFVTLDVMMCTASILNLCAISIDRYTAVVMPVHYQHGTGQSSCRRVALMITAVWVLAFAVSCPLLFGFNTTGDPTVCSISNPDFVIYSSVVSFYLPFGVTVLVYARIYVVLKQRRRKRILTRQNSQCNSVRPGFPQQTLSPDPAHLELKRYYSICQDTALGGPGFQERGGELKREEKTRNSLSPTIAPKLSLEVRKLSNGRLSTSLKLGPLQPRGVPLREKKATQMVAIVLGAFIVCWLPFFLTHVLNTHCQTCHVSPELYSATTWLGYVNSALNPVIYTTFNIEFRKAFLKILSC
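Cells plated overnight at 1500 cells/well, then exposed to library compounds with dopamine controls for 90 minutes at 37 degrees C. DiscoveRx reagent added for 30–60 minutes at room temperature; luminescence read, quantitative HTS format.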
ATXN2 expr inh = Primary qHTS for Inhibitors of ATXN expression; HEK-293 ATXN2-luciferase reporter, luminescence, 24 h; Potency, µM (highest dose often 57 µM), hits mostly inhibitors; 360,000 compounds, 0.72% hits; AID 1745845, 2022; also: nearly all actives have a fitted effect of over 55% in size
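ATXN2-luciferase reporter cells (luciferase flanked by upstream and downstream ATXN2 gene portions) were treated 24 h at 37 °C with compounds at up to 57 uM. SteadyGlo luminescence gave expression; GF-AFC fluorescence gave viability.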
Integrin act MD = qHTS for Activators of Integrin-Mediated Alleviation for Muscular Dystrophy; Potency, µM (doses to about 38.3 µM), hits mostly activators; alpha7betagal myoblasts, beta-gal FDG fluorescence, 48 h; 350,000 compounds, 0.064% hits; AID 624291, 2012; also: nearly all actives have a fitted effect of over 60% in size
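alpha7betagal+/- myoblasts (passage 13, 250/well) treated 48 h at 37C with compounds at 1:260 dilution of DMSO stock. Lysed, then beta-galactosidase activity read as FDG fluorescence (ex 480/em 540) after 30 min, with pre-read for autofluorescence.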
IL-1B inflam inh = qHTS for Inhibitors of Inflammasome Signaling: IL-1-beta AlphaLISA Primary Screen | THP-1 LPS/ATP IL-1B secretion, AlphaLISA, 16 h; hits give low values | activity change, % at 57.5 µM | 360,000 compounds, 4.7% hits; in the data active = activity change below about -50%; inconclusive = mostly about -30% to -49%
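Secreted IL-1B measured by AlphaLISA bead assay after 16 h compound exposure of THP-1 cells; compounds (final up to 57.5 uM) added 1 h before LPS (250 ng/mL) and ATP (1.25 mM) stimulation; lower signal means less secretion.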
D3 ag = qHTS of D3 Dopamine Receptor Agonist: qHTS; D(3) dopamine receptor (Homo sapiens), P35462; D3R DiscoveRx beta-arrestin cells, luminescence, 90 min; max activation, %; 410,000 compounds, 0.58% hits; AID 652048, 2013; in the data active = max activation above about 30%
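Cells at 1500/well, incubated overnight, then treated with pinned compounds (dopamine as control) for 90 min at 37 degrees C. DiscoveRx reagent added for 30 - 60 minutes at room temperature; luminescence read.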
A number is an active result; - = inactive; ? = inconclusive; . = no result given; [ ] = dose if it differs, or a comment. Unless noted, calls follow the shape of the dose curve; as a rule, active = well fitted curve in the direction sought with a large enough effect; inconclusive = small, poorly fitted or top-dose-only effect, or another doubt; inactive = no such curve, though single readings can be large; an effect the other way counts as inactive or inconclusive.

SMILES	S2 tox	DRD3 antagonist	ATXN2 expr inh	Integrin act MD	IL-1B inflam inh	D3 ag
CNC(=O)c1c[nH]c2ccc(S(=O)(=O)Nc3ccccc3F)cc2c1=O	-	-	-	-	-	-
Cc1ccc(-c2csc(C3C(N)=NC(S)=C(C#N)C34CCCCC4)n2)cc1 (stereo not given)	-	-72	-	-	?	-
O=C(O)Cc1cccc2c(=O)cc(-c3ccccc3)oc12	-	-	-	.	-	-
C[C@H](O)C#Cc1ccc2c(c1)O[C@@H](CN(C)Cc1ccc(-c3ccccc3)cc1)[C@H](C)CN([C@@H](C)CO)S2(=O)=O	16µM	-	20µM	-	?	-
Cn1cnc(S(=O)(=O)N2CCN(C(c3ccccc3)c3ccccc3)CC2)c1	-	-	-	-	-	-
Cc1nc(N2CCC(C)CC2)c2c(C)c(C(=O)Nc3ccccc3C(F)(F)F)sc2n1	-	-	-	-	-	31
Cc1nn(Cc2cccc(C(=O)NC3CCCCC3)c2)c(C)c1Cl	-	-51	-	-	-	-
Cc1ccccc1OCC(=O)O/N=C(\N)Cc1cccs1	-	-	-	-	-	-
COC(=O)N/N=C/c1cc([N+](=O)[O-])cc(Br)c1O	-	-98	?	-	-	-
Fc1ccc(-c2nc3ccc(Cl)cn3c2Cc2ccccc2C(F)(F)F)cc1	-	-	-	.	-	-
Cc1cccc(N(C(=O)c2snc(C(N)=O)c2N)C(C(=O)NCC2CCCO2)c2ccc(N(C)C)cc2)c1 (stereo not given)	-	-	-	?	-	-
COc1ccc(N2CCN(C(CNC(C)=O)c3ccco3)CC2)cc1 (stereo not given)	-	-	-	-	-	-
Oc1ccc(Cl)cc1/C=N/c1nccs1	-	-	-	-	-	-
O=C(COC(=O)c1ccc[nH]c1=O)Nc1ccc(N2CCCCC2)cc1	.	-	.	-	-	-
O=S(=O)(c1ccc2ccccc2c1)N1CCN(C2CCN(Cc3ccccc3)CC2)CC1	-	-61.4	-	-	?	-
CCC(NC(C)C)C(O)c1ccc(O)c2[nH]c(=O)ccc12 (stereo not given)	.	-	-	.	-	35
O=C(Nc1ccc(CN2CCOCC2)cc1)c1ccc(-c2ccc(Br)cc2)o1	?	-	?	?	-79.2	-
CCOC(=O)/C(=C/c1ccc(OC(F)F)cc1)C1=Nn2c(nnc2-c2ccc(Cl)cc2)SC1	7.94µM	-61.7	10µM	-	-97.8	-
O=C(O)c1ccc([N+](=O)[O-])c(CS(=O)(=O)c2ccccc2)c1	-	-	-	-	-	-
CCNC(=S)NC1CC2CCCC(C1)N2Cc1ccc(C)cc1 (stereo not given)	-	-118	.	?	-	-
COc1cc(-c2nc(C(=O)NC3CCN(Cc4ccccc4)CC3)cc3c2[nH]c2ccccc23)cc(OC)c1OC	-	-117.1	-	-	-	-
Cc1cccc(NNC(=S)Nc2c(C)cccc2C)c1	-	-	-	-	-102	-
O=C(O)c1cccc(S(=O)(=O)N(Cc2ccccc2)c2cccc(C(F)(F)F)c2)c1	-	-	-	-	-	-
O=C(CCCOc1ccc(Cl)cc1Cl)N/N=C\C1CCCCC1	-	-	-	-	-50.5	-
COc1ccccc1NC(=O)CSc1nnc(CC(=O)Nc2ccccc2C)n1C	-	-	-	-	-	-
SMILES	S2 tox	DRD3 antagonist	ATXN2 expr inh	Integrin act MD	IL-1B inflam inh	D3 ag
CCN1CCN(CCCN(Cc2ccco2)C(=S)Nc2ccc(Cl)c(C)c2)CC1	-	-	-	-	-	-
O=c1[nH]c(C2CCN(S(=O)(=O)c3ccccc3C(F)(F)F)CC2)nc2c1nnn2Cc1ccccc1	-	-	-	-	-50.7	-
CC(C)(C)OC(=O)NCCCC[C@H](NC(=O)c1[nH]cnc1C(=O)Nc1ccccc1)C(=O)OC(C)(C)C	?	-	?	-	?	-
CN(c1ccc(F)cc1)S(=O)(=O)N1CCCC(C(=O)NCc2cccc(Br)c2)C1 (stereo not given)	.	.	.	.	.	-
CCN(CC)CCOC(=O)c1ccc(NC(=O)c2ccc(Cl)c(S(=O)(=O)N3CCCCCC3)c2)cc1	-	-	-	-	-69	-
O=C1ON=C(c2cccc([N+](=O)[O-])c2)/C1=C/c1ccc(O)cc1	?	-	?	-	-99.8	-
O=C(NCc1cccs1)c1ccccc1F	?	-	-	-	-	-
CCCCC(=O)N1C/C=C\[C@H](c2ccc(OC)cc2)N(Cc2ccc(F)cc2)C(=O)[C@@H]1C	?	-	-	-	-	-
CN(C)CCCCOc1ccc(F)cc1	-	-	-	-	-	-
CCCCN1C(=O)C(CC(=O)NCCCCc2ccccc2)CC(C(=O)N(C(C)C)C(C)C)=C1C (stereo not given)	?	-	-	-	-	-
COC(=O)C[C@@H]1OC[C@H](C(C)C)N1S(=O)(=O)c1ccc(C)cc1	.	-	.	.	-	-
Clc1ccc(C[n+]2csc3ccccc32)cc1	-	?	-	-	-110.1	-
CC(=O)Nc1nc2ccccc2n1CCOc1ccccc1	-	-	-	-	-	-
CSc1ccc(S(=O)(=O)NCC(=O)OCC(=O)N2CCCC2=O)cc1[N+](=O)[O-]	-	-	-	-	-95.9	-
CN1CCC(N(C)S(=O)(=O)c2ccc(NC(=O)COc3cccc(C(F)(F)F)c3)cc2)CC1	-	-	-	-	-53	-
CS(=O)(=O)N(CC(=O)N/N=C/c1cccc2c1OCCO2)c1ccccc1Br	-	-	-	-	-	-
NC(=O)COC(=O)CNC(=O)c1cc(Cl)cc([N+](=O)[O-])c1	-	-	-	-	-	-
COc1ccc(Cl)cc1NC(=O)Nc1ccc(C(=O)N2CCCC2)cc1	-	-	-	-	-64.1	-
Cc1c(NC(=O)c2ccc(N3CCCC3)c([N+](=O)[O-])c2)cccc1-c1nc2ccccc2s1	-	-51	-	-	?	-
Cc1ccc(Nc2nc(N)nc(CN3CCc4ccccc4C3)n2)cc1	-	-64	-	-	?	-
Cc1c2n(c3ccccc13)CC/C2=N\O	-	-	-	-	-	-
CC(C)c1ccc(S(=O)(=O)N2CCN(Cc3cccc(F)c3)CC2)cc1	-	.	-	.	.	-
CCN1C(=O)/C(=C/c2cc(C)n(C)c2C)SC1=Nc1ccc(OC)cc1	-	-	-	-	-	-
CCOC(=O)c1cccc(NC(=O)c2ccc3c(c2)OCO3)c1	-	-	-	-	-84.7	-
COc1ccc(NS(=O)(=O)c2ccc(O)c(C(=O)OCC(=O)NC(C)C3CC4CCC3C4)c2)cc1 (stereo not given)	-	-	-	-	-	-
SMILES	S2 tox	DRD3 antagonist	ATXN2 expr inh	Integrin act MD	IL-1B inflam inh	D3 ag
O=C(c1ccc(F)cc1)C1CCN(Cc2ccccc2F)CC1	?	-112	.	-	-	-
CCS(=O)(=O)c1ncc(Cl)c(C(=O)Nc2ccc(S(=O)(=O)N3CCCC(C)C3)cc2)n1 (stereo not given)	8.9µM	-	8.9µM	-	-104	-
O=C(Cc1ccc(Br)cc1)Nc1cccc(S(=O)(=O)N2CCCCC2)c1	?	-	.	-	-	-
Oc1cn2c(n1)Nc1ccc(Cl)c(Cl)c1C2	-	.	-	.	.	-
CN(C)c1ccc(NC(=O)c2sc(SCC(=O)Nc3ccc(Br)cc3)nc2N)cc1	-	-	-	-	-	-
FC(F)(F)c1cccc(NC(=S)Nc2ccc(Cl)c(Cl)c2)c1	-	-	?	-	-86.8	-
O=C(NNC(=O)c1cccnc1SCc1cccc([N+](=O)[O-])c1)c1ccc(F)cc1	?	-	?	-	-	-
